Data reported in ChEMBL document CHEMBL2218924, “A broad activity screen in support of a chemogenomic map for kinase signalling research and drug discovery” (Biochem J, 2013).

How the values were obtained:
[1] = biological target: T1, Ephrin type-A receptor 3 (Homo sapiens) (UniProt P29320); settings: at 10 µM
T1 sequence (whole entry): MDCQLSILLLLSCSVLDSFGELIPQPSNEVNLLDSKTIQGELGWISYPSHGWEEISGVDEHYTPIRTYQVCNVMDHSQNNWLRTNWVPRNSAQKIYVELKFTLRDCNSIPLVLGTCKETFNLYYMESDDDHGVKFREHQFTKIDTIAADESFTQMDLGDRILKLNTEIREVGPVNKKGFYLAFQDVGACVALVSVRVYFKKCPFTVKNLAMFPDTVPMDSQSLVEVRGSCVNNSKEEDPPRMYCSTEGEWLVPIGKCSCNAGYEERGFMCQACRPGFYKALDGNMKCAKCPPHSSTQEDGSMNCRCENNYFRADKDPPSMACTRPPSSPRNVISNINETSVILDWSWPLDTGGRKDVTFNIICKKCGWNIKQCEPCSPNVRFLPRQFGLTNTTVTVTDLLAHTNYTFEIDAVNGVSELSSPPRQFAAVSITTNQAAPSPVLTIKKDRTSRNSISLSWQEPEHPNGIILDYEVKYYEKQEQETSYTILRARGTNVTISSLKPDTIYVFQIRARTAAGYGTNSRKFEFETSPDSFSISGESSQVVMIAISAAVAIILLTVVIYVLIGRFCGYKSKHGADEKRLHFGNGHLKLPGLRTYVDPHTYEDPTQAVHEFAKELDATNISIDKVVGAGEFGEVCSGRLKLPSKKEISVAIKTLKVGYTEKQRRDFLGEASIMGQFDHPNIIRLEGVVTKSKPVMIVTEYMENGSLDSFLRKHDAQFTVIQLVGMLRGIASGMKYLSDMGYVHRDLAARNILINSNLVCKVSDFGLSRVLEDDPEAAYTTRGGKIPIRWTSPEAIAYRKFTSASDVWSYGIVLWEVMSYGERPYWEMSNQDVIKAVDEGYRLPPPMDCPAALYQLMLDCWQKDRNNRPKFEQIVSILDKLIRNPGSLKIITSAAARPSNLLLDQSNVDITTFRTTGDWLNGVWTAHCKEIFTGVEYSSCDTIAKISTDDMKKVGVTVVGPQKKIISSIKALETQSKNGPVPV

[2] = biological target: Ephrin type-A receptor 4 (Homo sapiens) (UniProt P54764); settings: at 1 µM
[3] = biological target: Ephrin type-A receptor 4 (Homo sapiens) (UniProt P54764); settings: at 10 µM
[4] = biological target: Ephrin type-A receptor 7 (Homo sapiens) (UniProt Q15375); settings: at 1 µM
[5] = biological target: Ephrin type-A receptor 7 (Homo sapiens) (UniProt Q15375); settings: at 10 µM
[6] = biological target: T2, Ephrin type-A receptor 8 (Homo sapiens) (UniProt P29322); settings: at 1 µM
T2 sequence (whole entry): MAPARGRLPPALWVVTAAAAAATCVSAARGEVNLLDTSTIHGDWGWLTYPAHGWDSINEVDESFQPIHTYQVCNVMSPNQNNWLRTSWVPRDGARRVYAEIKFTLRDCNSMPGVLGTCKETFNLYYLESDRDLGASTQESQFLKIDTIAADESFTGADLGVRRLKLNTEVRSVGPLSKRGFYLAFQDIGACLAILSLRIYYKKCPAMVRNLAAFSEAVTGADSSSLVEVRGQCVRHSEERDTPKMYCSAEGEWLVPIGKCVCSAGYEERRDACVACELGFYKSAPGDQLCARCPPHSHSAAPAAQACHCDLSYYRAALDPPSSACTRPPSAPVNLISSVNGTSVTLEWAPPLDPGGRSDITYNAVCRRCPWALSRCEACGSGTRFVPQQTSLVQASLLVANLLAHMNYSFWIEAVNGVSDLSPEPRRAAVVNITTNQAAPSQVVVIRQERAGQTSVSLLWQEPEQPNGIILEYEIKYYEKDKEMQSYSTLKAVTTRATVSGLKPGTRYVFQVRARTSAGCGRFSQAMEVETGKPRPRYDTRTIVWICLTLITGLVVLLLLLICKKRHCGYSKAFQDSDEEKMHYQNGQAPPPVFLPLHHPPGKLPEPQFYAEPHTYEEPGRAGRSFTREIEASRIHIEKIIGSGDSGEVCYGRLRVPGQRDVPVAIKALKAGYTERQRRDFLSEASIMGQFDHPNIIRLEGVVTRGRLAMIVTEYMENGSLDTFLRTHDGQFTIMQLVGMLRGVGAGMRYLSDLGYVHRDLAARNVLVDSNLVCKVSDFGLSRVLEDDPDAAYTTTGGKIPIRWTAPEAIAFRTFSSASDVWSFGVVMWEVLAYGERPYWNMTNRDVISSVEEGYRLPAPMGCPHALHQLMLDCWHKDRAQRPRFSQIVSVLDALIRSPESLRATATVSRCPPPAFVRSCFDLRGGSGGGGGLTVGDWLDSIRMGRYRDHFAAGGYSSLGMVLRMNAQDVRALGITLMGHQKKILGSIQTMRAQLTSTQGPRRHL

[7] = biological target: T2, Ephrin type-A receptor 8 (Homo sapiens); settings: at 10 µM
[8] = biological target: T3, Ephrin type-B receptor 1 (Homo sapiens) (UniProt P54762); settings: at 1 µM
T3 sequence (whole entry): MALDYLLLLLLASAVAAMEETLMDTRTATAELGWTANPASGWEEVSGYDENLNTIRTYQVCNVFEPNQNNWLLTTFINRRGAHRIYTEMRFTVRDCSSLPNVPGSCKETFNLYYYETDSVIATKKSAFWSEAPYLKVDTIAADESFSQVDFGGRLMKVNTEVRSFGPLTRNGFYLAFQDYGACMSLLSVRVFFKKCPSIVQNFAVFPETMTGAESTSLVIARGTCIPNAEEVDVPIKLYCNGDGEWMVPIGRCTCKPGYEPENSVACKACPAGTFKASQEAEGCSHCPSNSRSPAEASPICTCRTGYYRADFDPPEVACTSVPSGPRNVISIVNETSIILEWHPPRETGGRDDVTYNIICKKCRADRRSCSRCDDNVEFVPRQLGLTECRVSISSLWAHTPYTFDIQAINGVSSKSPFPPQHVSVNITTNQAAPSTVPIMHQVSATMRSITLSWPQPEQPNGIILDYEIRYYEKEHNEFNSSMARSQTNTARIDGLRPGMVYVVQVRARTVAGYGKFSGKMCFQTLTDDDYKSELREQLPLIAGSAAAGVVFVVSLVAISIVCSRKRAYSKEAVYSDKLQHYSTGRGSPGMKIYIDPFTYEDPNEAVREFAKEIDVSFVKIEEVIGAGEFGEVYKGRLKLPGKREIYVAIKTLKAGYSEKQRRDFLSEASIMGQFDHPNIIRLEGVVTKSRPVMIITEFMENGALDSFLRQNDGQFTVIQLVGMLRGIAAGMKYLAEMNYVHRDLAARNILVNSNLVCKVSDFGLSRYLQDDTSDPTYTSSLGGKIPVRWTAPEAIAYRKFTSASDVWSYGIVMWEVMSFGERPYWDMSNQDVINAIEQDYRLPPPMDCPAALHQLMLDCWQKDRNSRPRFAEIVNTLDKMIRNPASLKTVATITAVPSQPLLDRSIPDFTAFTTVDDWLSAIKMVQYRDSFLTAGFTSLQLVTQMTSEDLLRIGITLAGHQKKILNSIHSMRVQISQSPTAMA

[9] = biological target: T3, Ephrin type-B receptor 1 (Homo sapiens); settings: at 10 µM
[10] = biological target: T4, Ephrin type-B receptor 3 (Homo sapiens) (UniProt P54753); settings: at 1 µM
T4 sequence (whole entry): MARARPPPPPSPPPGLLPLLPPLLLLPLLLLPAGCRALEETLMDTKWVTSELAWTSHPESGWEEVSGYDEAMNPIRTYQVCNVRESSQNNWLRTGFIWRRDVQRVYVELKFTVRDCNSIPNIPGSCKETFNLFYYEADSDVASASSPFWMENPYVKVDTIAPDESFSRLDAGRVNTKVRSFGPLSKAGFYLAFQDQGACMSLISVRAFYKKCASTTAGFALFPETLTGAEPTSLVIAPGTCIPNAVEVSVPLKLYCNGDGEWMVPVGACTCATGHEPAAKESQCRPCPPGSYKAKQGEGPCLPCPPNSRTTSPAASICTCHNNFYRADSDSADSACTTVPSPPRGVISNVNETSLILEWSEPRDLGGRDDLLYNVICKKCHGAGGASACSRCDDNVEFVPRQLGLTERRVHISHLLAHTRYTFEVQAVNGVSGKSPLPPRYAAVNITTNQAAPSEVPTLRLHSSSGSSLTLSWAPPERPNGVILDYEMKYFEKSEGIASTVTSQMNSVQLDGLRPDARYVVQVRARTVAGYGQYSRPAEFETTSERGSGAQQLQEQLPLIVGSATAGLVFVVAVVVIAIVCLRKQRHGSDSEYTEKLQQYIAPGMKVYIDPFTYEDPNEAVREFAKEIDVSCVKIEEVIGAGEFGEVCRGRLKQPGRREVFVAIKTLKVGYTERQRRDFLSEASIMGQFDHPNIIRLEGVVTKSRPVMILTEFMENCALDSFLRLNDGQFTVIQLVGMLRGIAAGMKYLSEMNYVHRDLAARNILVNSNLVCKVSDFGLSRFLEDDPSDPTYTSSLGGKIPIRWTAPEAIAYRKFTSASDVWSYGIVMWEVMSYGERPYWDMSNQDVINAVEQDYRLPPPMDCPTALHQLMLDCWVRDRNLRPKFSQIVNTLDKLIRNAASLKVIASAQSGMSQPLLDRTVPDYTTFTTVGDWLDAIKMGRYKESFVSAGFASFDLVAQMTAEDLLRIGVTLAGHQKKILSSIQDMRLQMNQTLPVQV

[11] = biological target: T4, Ephrin type-B receptor 3 (Homo sapiens); settings: at 10 µM
[12] = biological target: Receptor tyrosine-protein kinase erbB-4 (Homo sapiens) (UniProt Q15303); settings: at 1 µM
[13] = biological target: Receptor tyrosine-protein kinase erbB-4 (Homo sapiens) (UniProt Q15303); settings: at 10 µM
[14] = biological target: Focal adhesion kinase 1 (Homo sapiens) (UniProt Q05397); settings: at 1 µM
[15] = biological target: T5, Ephrin type-B receptor 4 (Homo sapiens) (UniProt P54760); settings: at 1 µM
T5 sequence (whole entry): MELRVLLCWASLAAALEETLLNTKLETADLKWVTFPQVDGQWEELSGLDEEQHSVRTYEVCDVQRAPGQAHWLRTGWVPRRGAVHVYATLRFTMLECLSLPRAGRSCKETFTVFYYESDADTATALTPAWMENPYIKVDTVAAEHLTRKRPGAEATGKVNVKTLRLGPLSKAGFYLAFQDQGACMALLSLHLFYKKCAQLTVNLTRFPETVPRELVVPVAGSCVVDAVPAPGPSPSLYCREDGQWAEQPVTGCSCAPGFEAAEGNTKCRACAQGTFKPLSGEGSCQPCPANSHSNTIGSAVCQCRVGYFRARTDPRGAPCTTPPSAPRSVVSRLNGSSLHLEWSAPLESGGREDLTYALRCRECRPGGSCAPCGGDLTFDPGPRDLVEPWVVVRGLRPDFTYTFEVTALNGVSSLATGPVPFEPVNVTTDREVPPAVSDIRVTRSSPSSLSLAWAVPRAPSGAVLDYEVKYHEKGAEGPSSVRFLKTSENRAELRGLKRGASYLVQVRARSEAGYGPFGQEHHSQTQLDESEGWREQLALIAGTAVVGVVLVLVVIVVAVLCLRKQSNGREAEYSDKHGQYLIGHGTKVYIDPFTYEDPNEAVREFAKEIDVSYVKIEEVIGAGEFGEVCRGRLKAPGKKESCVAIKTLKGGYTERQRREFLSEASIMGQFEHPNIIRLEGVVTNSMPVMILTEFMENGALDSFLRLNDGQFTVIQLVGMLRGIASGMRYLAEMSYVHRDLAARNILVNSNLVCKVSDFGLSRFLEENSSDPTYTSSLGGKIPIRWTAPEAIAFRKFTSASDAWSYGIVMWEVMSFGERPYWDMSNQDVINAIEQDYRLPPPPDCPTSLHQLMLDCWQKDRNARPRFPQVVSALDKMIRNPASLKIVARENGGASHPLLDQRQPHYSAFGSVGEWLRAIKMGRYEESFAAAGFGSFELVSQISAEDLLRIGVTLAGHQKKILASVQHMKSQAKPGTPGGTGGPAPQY

[16] = biological target: T5, Ephrin type-B receptor 4 (Homo sapiens); settings: at 10 µM

Receptor tyrosine-protein kinase erbB-4 (Homo sapiens), sequence (Q15303 whole entry): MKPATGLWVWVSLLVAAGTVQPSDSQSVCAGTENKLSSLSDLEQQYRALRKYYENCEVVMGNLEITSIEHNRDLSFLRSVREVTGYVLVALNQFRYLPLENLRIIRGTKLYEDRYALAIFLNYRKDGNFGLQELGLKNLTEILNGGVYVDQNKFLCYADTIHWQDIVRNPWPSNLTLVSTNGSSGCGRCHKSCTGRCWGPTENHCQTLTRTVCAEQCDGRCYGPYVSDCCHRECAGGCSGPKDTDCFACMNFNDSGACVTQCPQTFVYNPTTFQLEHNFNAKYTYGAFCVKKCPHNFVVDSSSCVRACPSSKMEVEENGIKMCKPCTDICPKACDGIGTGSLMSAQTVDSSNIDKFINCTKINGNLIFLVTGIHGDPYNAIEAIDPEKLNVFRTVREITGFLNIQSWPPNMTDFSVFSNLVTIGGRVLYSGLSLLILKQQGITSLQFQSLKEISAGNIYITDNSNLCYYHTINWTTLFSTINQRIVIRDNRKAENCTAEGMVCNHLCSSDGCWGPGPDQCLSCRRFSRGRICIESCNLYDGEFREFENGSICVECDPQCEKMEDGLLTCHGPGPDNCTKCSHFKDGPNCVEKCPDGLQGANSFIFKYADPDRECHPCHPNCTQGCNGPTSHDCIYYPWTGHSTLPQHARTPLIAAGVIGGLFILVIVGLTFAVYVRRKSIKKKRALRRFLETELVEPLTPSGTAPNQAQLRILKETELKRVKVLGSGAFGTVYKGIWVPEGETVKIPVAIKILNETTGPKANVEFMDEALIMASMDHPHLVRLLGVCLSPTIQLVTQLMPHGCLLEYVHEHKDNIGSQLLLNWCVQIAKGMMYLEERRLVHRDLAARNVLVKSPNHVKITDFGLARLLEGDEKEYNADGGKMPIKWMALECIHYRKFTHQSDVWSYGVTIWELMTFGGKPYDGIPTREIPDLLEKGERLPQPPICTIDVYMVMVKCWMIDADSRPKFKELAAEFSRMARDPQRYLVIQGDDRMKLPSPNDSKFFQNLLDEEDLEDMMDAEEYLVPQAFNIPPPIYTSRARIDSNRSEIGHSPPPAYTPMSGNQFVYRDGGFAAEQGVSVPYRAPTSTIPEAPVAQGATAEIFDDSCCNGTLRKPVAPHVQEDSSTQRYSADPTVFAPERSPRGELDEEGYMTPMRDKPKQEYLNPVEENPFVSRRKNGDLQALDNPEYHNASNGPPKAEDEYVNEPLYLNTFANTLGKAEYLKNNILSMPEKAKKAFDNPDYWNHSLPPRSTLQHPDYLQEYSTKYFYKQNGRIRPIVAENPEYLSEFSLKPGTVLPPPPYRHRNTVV
Ephrin type-A receptor 7 (Homo sapiens), sequence (Q15375 28-998 limits assumed): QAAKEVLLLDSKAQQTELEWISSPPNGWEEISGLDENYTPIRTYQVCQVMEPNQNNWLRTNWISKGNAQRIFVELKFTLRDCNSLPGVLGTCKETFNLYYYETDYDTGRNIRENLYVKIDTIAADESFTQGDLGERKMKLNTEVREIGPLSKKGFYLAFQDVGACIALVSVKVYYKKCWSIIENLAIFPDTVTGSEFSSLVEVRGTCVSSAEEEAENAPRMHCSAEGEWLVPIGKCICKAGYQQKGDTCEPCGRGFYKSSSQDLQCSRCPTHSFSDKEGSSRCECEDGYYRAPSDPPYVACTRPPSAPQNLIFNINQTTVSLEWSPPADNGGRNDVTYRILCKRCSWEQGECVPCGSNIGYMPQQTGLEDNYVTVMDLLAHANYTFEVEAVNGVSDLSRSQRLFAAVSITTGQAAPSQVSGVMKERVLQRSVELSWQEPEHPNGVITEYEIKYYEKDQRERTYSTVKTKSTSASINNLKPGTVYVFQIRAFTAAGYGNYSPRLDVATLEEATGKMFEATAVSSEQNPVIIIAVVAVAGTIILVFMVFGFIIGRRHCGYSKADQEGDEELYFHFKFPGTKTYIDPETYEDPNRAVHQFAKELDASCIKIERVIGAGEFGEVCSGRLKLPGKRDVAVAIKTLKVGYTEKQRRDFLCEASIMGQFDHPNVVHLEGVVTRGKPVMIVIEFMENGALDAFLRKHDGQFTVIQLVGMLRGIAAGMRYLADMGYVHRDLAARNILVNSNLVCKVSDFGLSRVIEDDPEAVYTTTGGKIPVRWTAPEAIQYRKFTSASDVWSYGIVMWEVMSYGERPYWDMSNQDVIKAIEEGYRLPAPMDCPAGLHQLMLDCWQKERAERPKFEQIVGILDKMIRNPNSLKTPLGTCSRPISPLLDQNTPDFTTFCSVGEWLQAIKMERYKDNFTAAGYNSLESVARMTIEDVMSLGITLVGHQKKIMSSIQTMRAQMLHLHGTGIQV
Ephrin type-A receptor 4 (Homo sapiens), sequence (P54764 whole entry): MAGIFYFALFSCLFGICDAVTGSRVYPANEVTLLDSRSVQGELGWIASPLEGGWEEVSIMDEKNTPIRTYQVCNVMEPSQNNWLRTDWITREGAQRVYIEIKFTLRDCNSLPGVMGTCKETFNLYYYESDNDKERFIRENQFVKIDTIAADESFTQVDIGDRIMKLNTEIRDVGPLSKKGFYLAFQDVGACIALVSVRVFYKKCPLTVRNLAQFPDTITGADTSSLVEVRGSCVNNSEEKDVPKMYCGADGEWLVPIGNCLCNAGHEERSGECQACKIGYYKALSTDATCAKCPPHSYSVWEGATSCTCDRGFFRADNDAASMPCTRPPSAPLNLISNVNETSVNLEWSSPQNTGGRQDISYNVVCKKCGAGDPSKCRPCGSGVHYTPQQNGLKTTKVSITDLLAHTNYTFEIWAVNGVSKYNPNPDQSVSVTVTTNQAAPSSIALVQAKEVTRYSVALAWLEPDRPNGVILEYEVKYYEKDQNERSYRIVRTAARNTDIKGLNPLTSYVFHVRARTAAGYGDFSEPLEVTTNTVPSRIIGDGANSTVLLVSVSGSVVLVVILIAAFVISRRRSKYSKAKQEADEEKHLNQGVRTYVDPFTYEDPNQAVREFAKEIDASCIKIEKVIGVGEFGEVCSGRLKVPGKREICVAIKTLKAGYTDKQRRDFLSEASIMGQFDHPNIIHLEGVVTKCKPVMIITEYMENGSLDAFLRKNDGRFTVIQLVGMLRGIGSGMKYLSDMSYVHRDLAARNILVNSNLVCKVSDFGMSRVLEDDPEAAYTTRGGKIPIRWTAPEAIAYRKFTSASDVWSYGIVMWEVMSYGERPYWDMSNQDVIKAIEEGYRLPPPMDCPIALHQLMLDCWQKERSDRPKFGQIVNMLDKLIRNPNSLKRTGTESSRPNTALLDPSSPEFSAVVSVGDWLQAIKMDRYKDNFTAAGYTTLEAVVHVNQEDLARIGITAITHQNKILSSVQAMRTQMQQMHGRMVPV
Focal adhesion kinase 1 (Homo sapiens), sequence (Q05397 2-1052 limits assumed): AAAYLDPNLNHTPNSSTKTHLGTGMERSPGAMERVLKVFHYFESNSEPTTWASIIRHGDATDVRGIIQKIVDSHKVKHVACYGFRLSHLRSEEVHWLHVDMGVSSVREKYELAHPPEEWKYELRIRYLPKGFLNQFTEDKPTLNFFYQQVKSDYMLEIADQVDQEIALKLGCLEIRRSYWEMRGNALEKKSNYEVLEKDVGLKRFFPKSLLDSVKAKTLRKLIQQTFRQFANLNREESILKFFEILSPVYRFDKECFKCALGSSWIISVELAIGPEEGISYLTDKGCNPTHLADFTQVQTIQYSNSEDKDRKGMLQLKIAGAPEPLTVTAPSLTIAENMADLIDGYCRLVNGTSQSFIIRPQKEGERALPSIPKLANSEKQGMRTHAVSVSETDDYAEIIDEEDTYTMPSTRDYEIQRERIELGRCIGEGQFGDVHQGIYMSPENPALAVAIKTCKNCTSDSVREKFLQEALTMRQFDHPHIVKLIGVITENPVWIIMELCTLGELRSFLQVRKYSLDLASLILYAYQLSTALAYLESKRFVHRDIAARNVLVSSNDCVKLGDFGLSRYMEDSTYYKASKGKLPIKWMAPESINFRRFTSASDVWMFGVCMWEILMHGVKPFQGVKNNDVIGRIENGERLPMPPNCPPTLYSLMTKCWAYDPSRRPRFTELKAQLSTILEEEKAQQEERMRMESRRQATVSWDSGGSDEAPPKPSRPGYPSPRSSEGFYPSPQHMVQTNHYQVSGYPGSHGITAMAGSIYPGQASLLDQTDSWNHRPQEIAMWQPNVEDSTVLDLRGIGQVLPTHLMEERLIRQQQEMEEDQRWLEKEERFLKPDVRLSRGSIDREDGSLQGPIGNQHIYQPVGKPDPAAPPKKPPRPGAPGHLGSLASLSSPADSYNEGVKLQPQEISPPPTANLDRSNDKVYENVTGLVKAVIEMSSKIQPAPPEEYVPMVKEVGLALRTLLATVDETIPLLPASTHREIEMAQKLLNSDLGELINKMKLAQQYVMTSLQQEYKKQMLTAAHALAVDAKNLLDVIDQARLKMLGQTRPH

Structure (SMILES)	residual activity [1]	residual activity [2]	residual activity [3]	residual activity [4]	residual activity [5]	residual activity [6]	residual activity [7]	residual activity [8]	residual activity [9]	residual activity [10]	residual activity [11]	residual activity [12]	residual activity [13]	residual activity [14]	residual activity [15]	residual activity [16]
O=C1Nc2ccc(Cl)cc2/C1=C/c1cc(Cl)c(O)c(Cl)c1	54%	99%	90%	92%	71%	90%	79%	94%	86%	113% (inactive)	115%	91%	76%	115%		
Cn1sc(=O)n(Cc2ccccc2)c1=O	86%			86%	86%	87%	84%	90%				87%	98%	95%	87%	80%
